Source: PubChem
HP1b chromo inh = HTS for Inhibitors of HP1-beta Chromodomain Interactions with Methylated Histone Tails | AlphaScreen HP1-beta / biotin-H3K9me3 peptide binding | Potency, µM (doses to about 114 µM), hits mostly inhibitors | Chromobox protein homolog 1 (Homo sapiens), P83916 | 390,000 tested, 0.56% active; further: nearly all actives have a fitted effect of over 70% in size
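Compound inhibition of the preformed complex between 50 nM HP1-beta and 50 nM biotinylated H3K9me3 peptide was read by AlphaScreen. Buffer was PBS pH 7.4 with 0.01% Tween-20. Incubations ran 30 min at room temperature, with 10 ug/mL donor/acceptor beads.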
CtBP-E1A blk = qHTS Assay for Inhibitors of the CtBP/E1A Interaction | AlphaScreen GST-E1A/His-CtBP binding, 1536-well; active compounds read low | CtBP / adenovirus E1A interaction (AlphaScreen) | activity change, % (test concentration not listed) | AID 651724, 2012 | 340,000 tested, 0.49% active; in the data active means activity change below about -65%; inconclusive means mostly about -30% to -63%
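In 5 uL wells, 23 nL compound meets equimolar GST-E1A and His-CtBP (5X stock 125 nM each) for 2 h, 37 °C. Beads (5X, 50 ug/mL) then 1 h, 37 °C, dark.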
Six1-Eya2 inh = qHTS Assay for Inhibitors of the Six1/Eya2 Interaction; AlphaScreen GST-Six1/His-Eya2 binding, biochemical; active compounds read low; activity change, % (no concentration beside the values); 360,000 tested, 0.56% active; in the data active means activity change below about -65%; inconclusive means mostly about -30% to -63%
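Homogeneous AlphaScreen proximity assay pairing GST-Six1 with His-tagged Eya2 (added as 5X mix: 250 nM and 500 nM) in 50 mM Tris pH 8.0, 300 mM NaCl, 1 mM TCEP. Glutathione donor and nickel acceptor beads; 1 h, 37 °C, dark.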
G9a block = qHTS Assay for Inhibitors of Histone Lysine Methyltransferase G9a. Histone-lysine N-methyltransferase EHMT2 (Homo sapiens), Q96KQ7. G9a H3K9 monomethylation, AlphaScreen, 2 h. Potency, µM (titrated, usually from 102 µM), actives largely listed as inhibitors. 350,000 tested, 8.8% active; further: nearly all actives have a fitted effect of over 75% in size
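G9a (20 nM) preincubated 15 min RT with compounds, then 500 nM biotinylated H3K9 peptide and 20 uM SAM added; 2 h RT reaction. Monomethyl-H3K9 product detected by AlphaScreen with anti-H3K9me1 antibody, streptavidin donor and anti-rabbit IgG acceptor beads.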
BAZ2B inh = qHTS Assay for Inhibitors of BAZ2B. Bromodomain adjacent to zinc finger domain protein 2B (Homo sapiens), Q9UIF8. AlphaScreen BAZ2B-H3K14Ac peptide displacement. AID 504333, 2011. 360,000 tested, 4.4% active. Potency, µM (doses to about 114 µM), actives largely listed as inhibitors; further: nearly all actives have a fitted effect of over 60% in size
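In this displacement format the biotinylated H3(5-23) peptide acetylated at Lys14 serves as ligand at 50 nM, with BAZ2B at 50 nM in PBS pH 7.4 containing 0.01% Tween-20. Donor and acceptor beads are 10 ug/mL final.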
JMJD2A Tudor = qHTS Assay for Inhibitors of JMJD2A-Tudor Domain. AID 504339, 2011. Potency, µM (doses to about 114 µM), most hits filed as inhibitors. Lysine-specific demethylase 4A (Homo sapiens), O75164. 390,000 tested, 4.4% active. AlphaScreen JMJD2A-Tudor / H3K4me3 peptide binding; further: nearly all actives have a fitted effect of over 50% in size
Target sequence (O75164 whole entry, looked up, the tested form may be a part): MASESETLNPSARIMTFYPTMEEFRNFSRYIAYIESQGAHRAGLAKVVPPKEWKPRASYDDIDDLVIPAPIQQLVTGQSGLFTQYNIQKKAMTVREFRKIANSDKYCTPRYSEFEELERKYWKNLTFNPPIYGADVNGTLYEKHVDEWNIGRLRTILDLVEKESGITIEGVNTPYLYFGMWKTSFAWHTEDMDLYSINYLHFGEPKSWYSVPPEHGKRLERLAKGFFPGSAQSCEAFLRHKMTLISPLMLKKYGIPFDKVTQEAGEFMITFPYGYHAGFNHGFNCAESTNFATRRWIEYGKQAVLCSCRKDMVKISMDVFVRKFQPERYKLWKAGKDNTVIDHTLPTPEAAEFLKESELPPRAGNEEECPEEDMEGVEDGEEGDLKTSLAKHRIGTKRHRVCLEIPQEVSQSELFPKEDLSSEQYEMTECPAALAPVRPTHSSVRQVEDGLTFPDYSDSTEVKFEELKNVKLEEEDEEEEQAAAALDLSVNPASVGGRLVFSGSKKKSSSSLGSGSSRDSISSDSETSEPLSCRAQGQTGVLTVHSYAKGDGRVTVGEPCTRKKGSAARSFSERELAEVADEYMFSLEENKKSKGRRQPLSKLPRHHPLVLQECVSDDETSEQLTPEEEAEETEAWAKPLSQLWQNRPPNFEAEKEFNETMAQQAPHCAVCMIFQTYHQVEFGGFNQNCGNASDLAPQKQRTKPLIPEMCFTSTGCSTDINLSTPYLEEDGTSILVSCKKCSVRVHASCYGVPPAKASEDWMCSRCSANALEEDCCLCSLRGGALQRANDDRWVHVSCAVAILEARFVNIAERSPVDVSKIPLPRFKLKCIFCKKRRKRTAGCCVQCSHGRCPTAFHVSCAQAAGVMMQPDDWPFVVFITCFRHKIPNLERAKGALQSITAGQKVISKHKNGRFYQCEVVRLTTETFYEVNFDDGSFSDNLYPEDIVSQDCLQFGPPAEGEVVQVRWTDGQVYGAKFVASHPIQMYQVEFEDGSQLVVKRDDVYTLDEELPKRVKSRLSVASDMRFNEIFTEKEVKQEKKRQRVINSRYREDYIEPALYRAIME
Numbers stand for hits; [ ] = remark or other dose. An excerpt weighted towards active compounds, which were near 10% of everything screened. Unless noted, the call rests on the fitted dose curve; in most records, active means well fitted inhibition curve with a large enough effect; inconclusive means small, poorly fitted or top-dose-only effect; inactive means no such curve, though single readings can be large or run the other way.

Results for Cc1ccc(-n2nc3c(=O)n(CC(=O)NCCc4ccc(Cl)cc4)nc(C)c3c2C)cc1 ?
HP1b chromo inh: inactive; Six1-Eya2 inh: inactive; G9a block: inconclusive; BAZ2B inh: 79µM; JMJD2A Tudor: inactive

Results for CCc1ccc(NS(=O)(=O)c2cc(OC)ccc2OC)cc1 ?
HP1b chromo inh: inactive; CtBP-E1A blk: inactive; Six1-Eya2 inh: inactive; G9a block: inactive; BAZ2B inh: inactive; JMJD2A Tudor: inactive

What do the screens show for `O=C(COC(=O)/C=C/c1cccs1)Nc1nc(-c2ccccc2)cs1`?
HP1b chromo inh: inactive; CtBP-E1A blk: inactive; Six1-Eya2 inh: inactive; G9a block: 1.1µM; BAZ2B inh: inactive; JMJD2A Tudor: inactive

How did Cc1cc(C(=O)OCC(=O)N2c3ccccc3CC2C)c(C)o1 (stereo not drawn) do in these assays?
HP1b chromo inh: inactive; CtBP-E1A blk: inactive; Six1-Eya2 inh: inactive; G9a block: 11µM; BAZ2B inh: inactive; JMJD2A Tudor: inactive

Results for Cc1noc(NC(=O)c2ccc(F)cc2)c1C#N ?
HP1b chromo inh: inactive; CtBP-E1A blk: inactive; Six1-Eya2 inh: inactive; G9a block: inactive; BAZ2B inh: inactive; JMJD2A Tudor: inactive[11.4 µM]

How did CC(C)(C)C(=O)Nc1ccc2nc(SCC(=O)N3CCCC3)sc2c1 do in these assays?
HP1b chromo inh: inactive; G9a block: inactive; BAZ2B inh: inactive; JMJD2A Tudor: inactive

How did Cc1ccc(-c2nc3cc(C(C)C)ccc3o2)cc1NC(=O)c1cc2ccccc2o1 do in these assays?
HP1b chromo inh: inactive; G9a block: inactive; BAZ2B inh: inactive; JMJD2A Tudor: inactive

How did CN(C)S(=O)(=O)c1ccc2c(c1)N(CC(=O)N1CCC(C(N)=O)CC1)CCS2 do in these assays?
HP1b chromo inh: inactive; G9a block: inactive; BAZ2B inh: inactive; JMJD2A Tudor: inactive

How did CCOc1ccc(CN2CCc3nc(N4CCN(c5ncccn5)CC4)ncc3C2)cc1OC do in these assays?
HP1b chromo inh: inactive; G9a block: inactive[12.7 µM]; BAZ2B inh: inactive; JMJD2A Tudor: inconclusive

Results for c1ccc(OCc2nn3c(-c4ccco4)nnc3s2)cc1 ?
HP1b chromo inh: inactive; CtBP-E1A blk: inactive; Six1-Eya2 inh: inactive; G9a block: 50.1µM; BAZ2B inh: inactive; JMJD2A Tudor: inactive

Results for CCN(CCNC(=O)C1CCC(=O)N1Cc1ccc(C)cc1)c1ccccc1 (stereo not drawn) ?
HP1b chromo inh: inactive; Six1-Eya2 inh: inactive; G9a block: 50.1µM; BAZ2B inh: inactive; JMJD2A Tudor: inactive

How did O=C(Nc1cc(Cl)cc(Cl)c1)c1cc(S(=O)(=O)N2CCc3ccccc3C2)ccc1F do in these assays?
HP1b chromo inh: inactive; G9a block: inactive; BAZ2B inh: inactive; JMJD2A Tudor: inactive

Results for O=C(OCC(=O)N1CCC(Cc2ccccc2)CC1)c1ccccc1NCCO ?
HP1b chromo inh: inactive; CtBP-E1A blk: inactive; Six1-Eya2 inh: inactive; G9a block: inactive; BAZ2B inh: inactive; JMJD2A Tudor: inactive

Results for CCc1nnc(NC(=O)c2cc(-c3ccco3)nc3ccccc23)s1 ?
HP1b chromo inh: inactive; CtBP-E1A blk: inactive; Six1-Eya2 inh: inactive; G9a block: 50µM; BAZ2B inh: 40µM; JMJD2A Tudor: inconclusive

What do the screens show for `O=C(O)c1ccc(C2CCCCC2)cn1`?
HP1b chromo inh: inactive; CtBP-E1A blk: -85; Six1-Eya2 inh: -90; G9a block: inconclusive; BAZ2B inh: 4µM; JMJD2A Tudor: 1.6µM

Results for O=C(NCc1ccco1)c1c2c(nc3ccccc13)CCC2 ?
HP1b chromo inh: inconclusive; CtBP-E1A blk: inactive; Six1-Eya2 inh: inconclusive; G9a block: 39.8µM; BAZ2B inh: 50.1µM; JMJD2A Tudor: inconclusive

What do the screens show for `C=CCN(C(=O)CCc1ccccc1OC)c1nc(-c2ccc(S(C)(=O)=O)cc2)cs1`?
HP1b chromo inh: inactive; CtBP-E1A blk: inactive; Six1-Eya2 inh: inactive; G9a block: inactive; BAZ2B inh: inactive; JMJD2A Tudor: inactive
